# Measurements as given in the supplement of paper PMC12282887.
# ± gives the standard deviation of the averaged measurements.
# Assays:
# Test in all cases: promoter activity interaction Z-score (Lux/OD deviation from empty-vector control); higher = stronger promoter induction by the compound
# [1] = test system: E. coli BW25113 acrABp lux reporter
# Procedure, shortened: (§1)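 E. coli BW25113, as wild type or one of three single-gene deletion strains, carried low-copy luxCDABE promoter reporters and grew in 40 µl LB Lennox in 384-well plates at 37°C, with OD600 and luminescence read every 30 min for 12 h. Each compound was run at four 1:2 dilutions in biological duplicates, integration spanned 0–8 h for wild type and 1–9 h for deletion strains, and wells under 10% of the median growth value were dropped. The score is the Z-transformed residual of growth-normalised luminescence fitted against a control.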
# [2] = test system: E. coli BW25113 marRABp lux reporter
# Procedure, shortened: as §1
# [3] = test system: E. coli BW25113 micFp lux reporter
# Procedure, shortened: as §1
# [4] = test system: E. coli BW25113 ompFp lux reporter
# Procedure, shortened: as §1
# [5] = test system: E. coli BW25113 robp lux reporter
# Procedure, shortened: as §1
# [6] = test system: E. coli BW25113 soxSp lux reporter
# Procedure, shortened: as §1
# [7] = test system: E. coli BW25113 tolCp lux reporter
# Procedure, shortened: as §1
# [8] = 0.11 µg/ml, genetic background: wild type
# [9] = 0.11 µg/ml, genetic background: ΔmarA
# [10] = 0.11 µg/ml, genetic background: Δrob
# [11] = 0.11 µg/ml, genetic background: ΔsoxS
# [12] = 0.21 µg/ml, genetic background: wild type
# [13] = 0.21 µg/ml, genetic background: ΔmarA
# [14] = 0.21 µg/ml, genetic background: Δrob
# [15] = 0.21 µg/ml, genetic background: ΔsoxS
# [16] = 0.43 µg/ml, genetic background: wild type
# [17] = 0.43 µg/ml, genetic background: ΔmarA
# [18] = 0.43 µg/ml, genetic background: Δrob
# [19] = 0.43 µg/ml, genetic background: ΔsoxS
# [20] = 0.86 µg/ml, genetic background: wild type
# [21] = 0.86 µg/ml, genetic background: ΔmarA
# [22] = 0.86 µg/ml, genetic background: Δrob
# [23] = 0.86 µg/ml, genetic background: ΔsoxS
structure (smiles),measurement,setting,value
Cc1ncc([N+](=O)[O-])n1CCO [Metronidazole],promoter activity interaction Z-score,[1]; [8],0.0148 ± 0.051
same,promoter activity interaction Z-score,[1]; [9],0.993 ± 0.18
same,promoter activity interaction Z-score,[1]; [10],0.102 ± 0.12
same,promoter activity interaction Z-score,[1]; [11],0.194 ± 0.31
same,promoter activity interaction Z-score,[1]; [12],-0.197 ± 0.0096
same,promoter activity interaction Z-score,[1]; [13],-0.0386 ± 0.09
same,promoter activity interaction Z-score,[1]; [14],0.0596 ± 0.14
same,promoter activity interaction Z-score,[1]; [15],0.187 ± 0.31
same,promoter activity interaction Z-score,[1]; [16],-0.222 ± 0.18
same,promoter activity interaction Z-score,[1]; [17],0.706 ± 0.8
same,promoter activity interaction Z-score,[1]; [18],-0.0336 ± 0.17
same,promoter activity interaction Z-score,[1]; [19],0.0816 ± 0.12
same,promoter activity interaction Z-score,[1]; [20],0.191 ± 0.025
same,promoter activity interaction Z-score,[1]; [21],0.645 ± 0.49
same,promoter activity interaction Z-score,[1]; [22],0.143 ± 0.34
same,promoter activity interaction Z-score,[1]; [23],-0.0136 ± 0.22
same,promoter activity interaction Z-score,[2]; [8],0.18 ± 0.22
same,promoter activity interaction Z-score,[2]; [9],-0.0383 ± 0.16
same,promoter activity interaction Z-score,[2]; [10],-0.0923 ± 0.23
same,promoter activity interaction Z-score,[2]; [11],-0.209 ± 0.08
same,promoter activity interaction Z-score,[2]; [12],0.0869 ± 0.33
same,promoter activity interaction Z-score,[2]; [13],-0.213 ± 0.16
same,promoter activity interaction Z-score,[2]; [14],0.0389 ± 0.047
same,promoter activity interaction Z-score,[2]; [15],0.0145 ± 0.012
same,promoter activity interaction Z-score,[2]; [16],-0.113 ± 0.25
same,promoter activity interaction Z-score,[2]; [17],0.07 ± 0.011
same,promoter activity interaction Z-score,[2]; [18],0.119 ± 0.23
same,promoter activity interaction Z-score,[2]; [19],-0.0739 ± 0.18
same,promoter activity interaction Z-score,[2]; [20],0.0285 ± 0.35
same,promoter activity interaction Z-score,[2]; [21],0.0853 ± 0.054
same,promoter activity interaction Z-score,[2]; [22],0.0343 ± 0.03
same,promoter activity interaction Z-score,[2]; [23],-0.0303 ± 0.042
same,promoter activity interaction Z-score,[3]; [8],-0.0559 ± 0.11
same,promoter activity interaction Z-score,[3]; [9],-0.0152 ± 0.0074
same,promoter activity interaction Z-score,[3]; [10],0.0206 ± 0.0032
same,promoter activity interaction Z-score,[3]; [11],-0.264 ± 0.11
same,promoter activity interaction Z-score,[3]; [12],-0.327 ± 0.068
same,promoter activity interaction Z-score,[3]; [13],-0.09496 ± 0.00031
same,promoter activity interaction Z-score,[3]; [14],-0.0735 ± 0.081
same,promoter activity interaction Z-score,[3]; [15],-0.0751 ± 0.037
same,promoter activity interaction Z-score,[3]; [16],-0.152 ± 0.26
same,promoter activity interaction Z-score,[3]; [17],-0.0333 ± 0.092
same,promoter activity interaction Z-score,[3]; [18],-0.000559 ± 0.02
same,promoter activity interaction Z-score,[3]; [19],-0.18 ± 0.06
same,promoter activity interaction Z-score,[3]; [20],-0.0833 ± 0.079
same,promoter activity interaction Z-score,[3]; [21],0.00541 ± 0.1
same,promoter activity interaction Z-score,[3]; [22],-0.0861 ± 0.014
same,promoter activity interaction Z-score,[3]; [23],-0.189 ± 0.084
same,promoter activity interaction Z-score,[4]; [8],0.217 ± 0.3
same,promoter activity interaction Z-score,[4]; [9],0.187 ± 0.0061
same,promoter activity interaction Z-score,[4]; [10],-0.155 ± 0.074
same,promoter activity interaction Z-score,[4]; [11],-0.0733 ± 0.12
same,promoter activity interaction Z-score,[4]; [12],-0.138 ± 0.22
same,promoter activity interaction Z-score,[4]; [13],-0.0604 ± 0.18
same,promoter activity interaction Z-score,[4]; [14],0.261 ± 0.17
same,promoter activity interaction Z-score,[4]; [15],0.2636 ± 0.0018
same,promoter activity interaction Z-score,[4]; [16],-0.0385 ± 0.54
same,promoter activity interaction Z-score,[4]; [17],0.144 ± 0.29
same,promoter activity interaction Z-score,[4]; [18],0.609 ± 0.017
same,promoter activity interaction Z-score,[4]; [19],0.11 ± 0.042
same,promoter activity interaction Z-score,[4]; [20],0.547 ± 0.5
same,promoter activity interaction Z-score,[4]; [21],1.12 ± 0.3
same,promoter activity interaction Z-score,[4]; [22],0.862 ± 0.19
same,promoter activity interaction Z-score,[4]; [23],0.815 ± 0.34
same,promoter activity interaction Z-score,[5]; [8],0.061 ± 0.23
same,promoter activity interaction Z-score,[5]; [9],0.425 ± 0.28
same,promoter activity interaction Z-score,[5]; [10],0.355 ± 0.21
same,promoter activity interaction Z-score,[5]; [11],-0.235 ± 0.13
same,promoter activity interaction Z-score,[5]; [12],0.165 ± 0.35
same,promoter activity interaction Z-score,[5]; [13],-0.111 ± 0.75
same,promoter activity interaction Z-score,[5]; [14],0.8 ± 0.29
same,promoter activity interaction Z-score,[5]; [15],0.979 ± 1.1
same,promoter activity interaction Z-score,[5]; [16],0.177 ± 0.99
same,promoter activity interaction Z-score,[5]; [17],0.7 ± 0.077
same,promoter activity interaction Z-score,[5]; [18],0.452 ± 0.054
same,promoter activity interaction Z-score,[5]; [19],-0.0713 ± 0.41
same,promoter activity interaction Z-score,[5]; [20],0.378 ± 0.83
same,promoter activity interaction Z-score,[5]; [21],0.776 ± 0.22
same,promoter activity interaction Z-score,[5]; [22],0.36 ± 0.24
same,promoter activity interaction Z-score,[5]; [23],0.489 ± 0.32
same,promoter activity interaction Z-score,[6]; [8],0.0487 ± 0.14
same,promoter activity interaction Z-score,[6]; [9],0.0513 ± 0.066
same,promoter activity interaction Z-score,[6]; [10],-0.047 ± 0.051
same,promoter activity interaction Z-score,[6]; [11],-0.0356 ± 0.017
same,promoter activity interaction Z-score,[6]; [12],-0.0569 ± 0.11
same,promoter activity interaction Z-score,[6]; [13],-0.088 ± 0.048
same,promoter activity interaction Z-score,[6]; [14],0.106 ± 0.0032
same,promoter activity interaction Z-score,[6]; [15],0.0415 ± 0.21
same,promoter activity interaction Z-score,[6]; [16],0.0827 ± 0.065
same,promoter activity interaction Z-score,[6]; [17],-0.0818 ± 0.06
same,promoter activity interaction Z-score,[6]; [18],0.0852 ± 0.18
same,promoter activity interaction Z-score,[6]; [19],0.0431 ± 0.011
same,promoter activity interaction Z-score,[6]; [20],0.036 ± 0.026
same,promoter activity interaction Z-score,[6]; [21],-0.085 ± 0.049
same,promoter activity interaction Z-score,[6]; [22],-0.132 ± 0.058
same,promoter activity interaction Z-score,[6]; [23],0.0974 ± 0.06
same,promoter activity interaction Z-score,[7]; [8],-0.237 ± 0.51
same,promoter activity interaction Z-score,[7]; [9],0.544 ± 0.53
same,promoter activity interaction Z-score,[7]; [10],-0.201 ± 0.23
same,promoter activity interaction Z-score,[7]; [11],0.183 ± 0.079
same,promoter activity interaction Z-score,[7]; [12],-0.938 ± 0.4
same,promoter activity interaction Z-score,[7]; [13],-0.0891 ± 0.26
same,promoter activity interaction Z-score,[7]; [14],0.158 ± 0.57
same,promoter activity interaction Z-score,[7]; [15],-0.129 ± 0.43
same,promoter activity interaction Z-score,[7]; [16],-0.953 ± 0.17
same,promoter activity interaction Z-score,[7]; [17],0.401 ± 1.3
same,promoter activity interaction Z-score,[7]; [18],-0.12 ± 0.26
same,promoter activity interaction Z-score,[7]; [19],-0.386 ± 0.015
same,promoter activity interaction Z-score,[7]; [20],0.119 ± 0.47
same,promoter activity interaction Z-score,[7]; [21],0.316 ± 0.49
same,promoter activity interaction Z-score,[7]; [22],-0.271 ± 1.3
same,promoter activity interaction Z-score,[7]; [23],0.345 ± 0.71
